High-throughput results: PubChem BioAssay, Broad Institute
Only some compounds are listed: those with a hit (about 6.8% of all), similar ones and a draw of the others.
Pf Dd2 inh = P. falciparum Dd2 growth inhibition. SYBR Green, 72 h; stronger effect = lower value. activity change, % at 10 µM. hit rate 2.3% among 94,000; in the data active = activity change below about -80%; inconclusive = no clear call, values can overlap the other calls
T cruzi growth-1 = inhibitors of T. cruzi proliferation; T. cruzi beta-gal in NIH3T3, GalScreen luminescence, 90 h; inhibition, % at 8.34 µM; hit rate 5.9% among 77,000; AID 624255;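 active = mean inhibition above about 93%, with at least 55% of replicates each passing it, limit read from the data, passing the limit was not always enough; inconclusive = only one of those two conditions holds; inactive = neither condition holds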
C diff growth = blocks growth of Clostridium difficile; Clostridium difficile clinical isolate growth, OD600, 24 h; stronger effect = lower value; growth activity, negative = inhibition, % at 16 µg/mL (by protocol); hit rate 0.25% among 86,000;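 active = mean growth activity at or below -80% and every replicate also at or below -80%; inconclusive = mean at or below -80% but some replicate above -80%; inactive = mean growth activity above -80%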
T cruzi growth-2 = blocks T. cruzi growth in NIH3T3 host cells; T. cruzi beta-gal in NIH3T3, GalScreen luminescence, 90 h; inhibition, % at 8.35 µM; hit rate 72% among 5,600; shares compounds with T cruzi growth-1;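 active = mean replicate inhibition above about 95% and at least 55% of replicates individually reaching it, limit read from the data; inconclusive = only one of the two criteria is met; inactive = neither criterion is met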
T cruzi growth-3 = inhibitors of T. cruzi proliferation; shares compounds with T cruzi growth-1; T. cruzi beta-gal in NIH3T3, GalScreen luminescence, 90 h; inhibition, % at 2.09 µM; hit rate 21% among 5,600; AID 651740;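 active = mean inhibition above about 95%, with at least 55% of replicates also reaching it, limit read from the data; inconclusive = meets just one of the two conditions; inactive = meets neither condition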
NIH3T3 tox = cytotoxicity in mouse NIH/3T3 fibroblasts | shares compounds with T cruzi growth-1 | NIH/3T3 viability, CellTiter-Glo ATP luminescence, 90 h | cytotoxicity (signal decrease), % at 8.35 µM | hit rate 14% among 5,600 | AID 651742;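 active = mean signal decrease across replicates above about 35% based on untreated-well scatter, with enough replicates individually passing, limit read from the data; inconclusive = no rule stated though some were filed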
NIH3T3 tox 2 = NIH/3T3 (mouse) viability loss; shares compounds with T cruzi growth-1; NIH/3T3 viability, CellTiter-Glo ATP luminescence, 90 h; inhibition, % at 24.9 µM; hit rate 56% among 5,600; AID 651744;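 active = mean loss of cell viability signal at or above a set limit, and enough replicates individually reaching it; inconclusive = meets only the mean limit or only the replicate share; inactive = meets neither condition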
Hits are given with their value; – = inactive; ? = inconclusive; · = not tested or not shown.

SMILES	Pf Dd2 inh	T cruzi growth-1	C diff growth	T cruzi growth-2	T cruzi growth-3	NIH3T3 tox	NIH3T3 tox 2
C[C@@H]1CN([C@@H](C)CO)C(=O)c2cc(NS(=O)(=O)c3ccc(Cl)cc3)ccc2O[C@@H](C)CCCCO[C@H]1CN(C)Cc1ccncc1	–	?	–	102	–	–	–
COc1ccc2c3c([nH]c2c1)[C@@H](CO)NCC31CCN(C(=O)Nc2ccc(F)cc2)CC1	–	·	–	·	·	·	·
C[C@H](CO)N1C[C@H](C)[C@H](CN(C)Cc2ccccc2)OCc2ccccc2-c2ccccc2C1=O	–	–	·	·	·	·	·
C[C@@H]1CN([C@H](C)CO)C(=O)Cc2cc(NC(=O)c3ccncc3)ccc2O[C@@H]1CN(C)Cc1ccc(Oc2ccccc2)cc1	–	–	–	·	·	·	·
O=C(C[C@H]1CC[C@@H]2[C@H](COC[C@@H](O)CN2Cc2ccc(Oc3ccccc3)cc2)O1)N1CCOCC1	–	–	·	·	·	·	·
CNC[C@@H]1Oc2ccc(NC(=O)NC3CCCCC3)cc2CC(=O)N([C@H](C)CO)C[C@@H]1C	–	–	–	·	·	·	·
COc1ccc(CN2CC3(CCN(C(=O)Nc4cccc(F)c4)CC3)c3c([nH]c4cc(OC)ccc34)[C@@H]2CO)cc1	–	·	·	·	·	·	·
CC(C)CC#Cc1ccc2c(c1)O[C@@H](CN(C)C(=O)Cc1cccnc1)[C@@H](C)CN([C@@H](C)CO)S2(=O)=O	–	·	–	·	·	·	·
C[C@@H]1CCCCO[C@H](CN(C)S(=O)(=O)c2cccs2)[C@@H](C)CN([C@@H](C)CO)C(=O)c2cc(NS(=O)(=O)c3ccc(Cl)cc3)ccc2O1	–	93	–	98	99	–	–
C[C@@H]1CN([C@H](C)CO)S(=O)(=O)c2ccc(C3=CCCCC3)cc2O[C@@H]1CN(C)C(=O)c1ccc(F)cc1	–	113	–	107	–	–	101
C[C@@H]1CN([C@@H](C)CO)S(=O)(=O)c2ccc(C#Cc3ccc(F)cc3)cc2O[C@@H]1CN(C)S(C)(=O)=O	–	?	–	–	–	36	74
C[C@@H]1CN([C@@H](C)CO)S(=O)(=O)c2ccc(C3=CCCC3)cc2O[C@H]1CN(C)C(=O)c1ccc(F)cc1	–	·	–	·	·	·	·
COCC(=O)N(C)C[C@H]1[C@H](c2ccc(-c3cccnc3)cc2)[C@H](CO)N1C(C)=O	–	101	–	–	–	–	–
COc1cccc(-c2ccc([C@@H]3[C@@H](C#N)N(C(=O)Cc4ccccc4)[C@@H]3CO)cc2)c1	–	–	–	·	·	·	·
CCC(=O)N1[C@H](CO)[C@@H]2c3ccccc3N(C(=O)Nc3cccc(Cl)c3)C[C@@H]21	–	–	–	·	·	·	·
C[C@H](O)C#Cc1cnc2c(c1)C(=O)N([C@@H](C)CO)C[C@H](C)[C@H](CN(C)C(=O)c1ccccc1F)O2	·	–	–	·	·	·	·
COc1ccc2c3c(n(C)c2c1)[C@@H](CO)N(C(=O)Nc1ccc(F)cc1)CC31CCN(CC2CCOCC2)CC1	–	·	–	·	·	·	·
CC(C)CC#Cc1ccc2c(c1)O[C@H](CN(C)C(=O)C1CCCCC1)[C@H](C)CN([C@@H](C)CO)S2(=O)=O	–	111.9	–	102.1	103.3	–	104.4
CC(=O)N1CCCCN2[C@@H](CO)[C@@H](c3ccc(-c4ccc(F)cc4)cc3)[C@@H]2C1	–	–	–	·	·	·	·
C[C@H]1CN([C@@H](C)CO)C(=O)c2cc(NC(=O)Cc3cn(C)c4ccccc34)ccc2O[C@H]1CN(C)Cc1ccc(Oc2ccccc2)cc1	–	–	–	·	·	·	·
Cc1ccc(S(=O)(=O)N(C)C[C@@H]2OCCCC[C@@H](C)Oc3ccc(NC(=O)Nc4ccccc4)cc3C(=O)N([C@H](C)CO)C[C@H]2C)cc1	-85	109	–	109	108	–	–
C[C@H]1CCCCO[C@H](CN(C)CC2CCCCC2)[C@@H](C)CN([C@@H](C)CO)C(=O)c2cc(NC(=O)Nc3ccc(F)cc3)ccc2O1	-83	115	–	97	114	47	103
